Measured values taken from PMC5540273 (PLoS ONE, 2017).

Legend:
AAK1 = settings: concentration: 1 μM, replicates: in singlicate; n = 1
ABL1-nonphosphorylated = settings: concentration: 1 μM, replicates: in singlicate; n = 1
ABL1-phosphorylated = settings: concentration: 1 μM, replicates: in singlicate; n = 1
ABL2 = settings: concentration: 1 μM, replicates: in singlicate; n = 1
p38-alpha = test system: T1, p38-alpha
T1 construct: gene MAPK14

YSK4 = test system: T2, YSK4
T2 construct: gene MAP3K19

YES = test system: T3, YES
T3 construct: gene YES1

p38-gamma = test system: T4, p38-gamma
T4 construct: gene MAPK12

YANK2 = test system: T5, YANK2
T5 construct: gene STK32B
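For %Inh in this document: KINOMEscan kinase panel screen.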
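For Kd in this document: kd values determined as follow-up on hits from a single-replicate KINOMEscan panel screen.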

CN1C(=O)C(Nc2cc(Cl)c(O)c(Cl)c2)=C(c2ccc(Cl)cc2)C1=O [SB-404321]
%Inh (AAK1): 0%
%Inh (ABL1-nonphosphorylated): 30%
%Inh (ABL1-phosphorylated): 0%
%Inh (ABL2): 0%

Cc1nnc(-c2ccc3ncn(-c4ccc(S(C)=O)cc4)c3c2)o1 (centres unmarked)
%Inh (AAK1): 0%
%Inh (ABL1-nonphosphorylated): 22%
%Inh (ABL1-phosphorylated): 0%
%Inh (ABL2): 6%

O=C(Nc1ccc2c(c1)OCO2)NC1CCN(c2ccnc(NCc3ccc(F)cc3)n2)CC1 [GSK1379859]
%Inh (AAK1): 0%
%Inh (ABL1-nonphosphorylated): 0%
%Inh (ABL1-phosphorylated): 0%
%Inh (ABL2): 0%

OCCCNc1nccc(-c2c(-c3cccc(C(F)(F)F)c3)nn3cc(C(F)(F)F)ccc23)n1 [GW630813]
Kd (p38-alpha): 1300 nM
%Inh (AAK1): 0%
%Inh (ABL1-nonphosphorylated): 0%
%Inh (ABL1-phosphorylated): 0%
%Inh (ABL2): 0%

COc1cc2nccc(Nc3cccc(Oc4ccccc4)c3)c2cc1OC.Cl [GW284543]
%Inh (AAK1): 0%
%Inh (ABL1-nonphosphorylated): 0%
%Inh (ABL1-phosphorylated): 0%
%Inh (ABL2): 15%

COc1ccc(CNC(=O)NC2CCN(c3ccnc(Nc4ccc(F)cc4)n3)C2)cc1 (centres unmarked) [GSK1379706]
%Inh (AAK1): 32%
%Inh (ABL1-nonphosphorylated): 0%
%Inh (ABL1-phosphorylated): 0%
%Inh (ABL2): 2%

COc1cc(Nc2nccc(N3CCC(NC(=O)C(C)c4ccc(Cl)cc4)C3)n2)cc(OC)c1OC (centres unmarked) [GSK1379757]
%Inh (AAK1): 37%
%Inh (ABL1-nonphosphorylated): 0%
%Inh (ABL1-phosphorylated): 0%
%Inh (ABL2): 7%

CN(C)c1cc(-c2ccc3c(N)n[nH]c3c2)nc(N)n1 [GSK2219329]
Kd (ZAK): > 10000 nM
%Inh (AAK1): 10%
%Inh (ABL1-nonphosphorylated): 0%
%Inh (ABL1-phosphorylated): 0%
%Inh (ABL2): 0%

Cc1cccc(-c2nc(Nc3ccc4c(cnn4C)c3)c3ccccc3n2)n1 [GW876731]
%Inh (AAK1): 0%
%Inh (ABL1-nonphosphorylated): 0%
%Inh (ABL1-phosphorylated): 0%
%Inh (ABL2): 0%

O=C(Nc1n[nH]c2cc(-c3ccccc3F)ccc12)C1CC1 [SB-733371]
Kd (YSK4): 200 nM
%Inh (AAK1): 9%
%Inh (ABL1-nonphosphorylated): 46%
%Inh (ABL1-phosphorylated): 21%
%Inh (ABL2): 9%

COc1cc2ncn(-c3cc(OCc4ccncc4Br)c(C(N)=O)s3)c2cc1OC [GW854278]
%Inh (AAK1): 17%
%Inh (ABL1-nonphosphorylated): 15%
%Inh (ABL1-phosphorylated): 0%
%Inh (ABL2): 5%

Cc1nc(N(C)[C@H]2CN(C(=O)CC#N)CC[C@H]2C)c2cc[nH]c2n1
%Inh (AAK1): 0%
%Inh (ABL1-nonphosphorylated): 1%
%Inh (ABL1-phosphorylated): 2%
%Inh (ABL2): 1%

O=C(NCCNc1ccnc(Nc2ccc(F)cc2)n1)Nc1ccc2c(c1)OCO2 [GSK1379882]
Kd (ZAK): > 10000 nM
%Inh (AAK1): 20%
%Inh (ABL1-nonphosphorylated): 0%
%Inh (ABL1-phosphorylated): 0%
%Inh (ABL2): 0%

COc1cc(OC)cc(-c2cc3cnc(N)nc3nc2NC(=O)NC(C)(C)C)c1
Kd (YES): > 10000 nM
%Inh (AAK1): 15%
%Inh (ABL1-nonphosphorylated): 39%
%Inh (ABL1-phosphorylated): 0%
%Inh (ABL2): 0%

COc1ccc(Nc2nccc(N3CCC(NS(=O)(=O)c4ccc(NC(C)=O)cc4)C3)n2)cc1 (centres unmarked) [GSK1379729]
Kd (p38-alpha): > 10000 nM
%Inh (AAK1): 0%
%Inh (ABL1-nonphosphorylated): 0%
%Inh (ABL1-phosphorylated): 0%
%Inh (ABL2): 20%

Cl.c1ccc(Cn2cnc3cc(Nc4ncnc5ccccc45)ccc32)cc1 [GW272142]
%Inh (AAK1): 5%
%Inh (ABL1-nonphosphorylated): 0%
%Inh (ABL1-phosphorylated): 0%
%Inh (ABL2): 9%

C[C@@H]1CC[C@H](C(=O)NC2CCCCC2)CN1c1cc(-c2ccc3c(N)n[nH]c3c2)nc(N)n1 [GSK2291363]
%Inh (AAK1): 55%
%Inh (ABL1-nonphosphorylated): 5%
%Inh (ABL1-phosphorylated): 0%
%Inh (ABL2): 20%

COc1ccc(-c2cc3c(C)nc(N)nc3n([C@H]3CC[C@H](O)CC3)c2=O)cn1
Kd (p38-gamma): > 10000 nM
%Inh (AAK1): 0%
%Inh (ABL1-nonphosphorylated): 0%
%Inh (ABL1-phosphorylated): 0%
%Inh (ABL2): 0%

Cc1nnc(-c2ccc(C)c(-c3ccc(C(=O)O)cc3)c2)o1 [GW608005]
%Inh (AAK1): 0%
%Inh (ABL1-nonphosphorylated): 0%
%Inh (ABL1-phosphorylated): 0%
%Inh (ABL2): 0%

O=C(Nc1n[nH]c2nc(-c3ccccc3)c(Br)cc12)C1CC1 [SB-708998]
Kd (YSK4): 640 nM
%Inh (AAK1): 8%
%Inh (ABL1-nonphosphorylated): 43%
%Inh (ABL1-phosphorylated): 11%
%Inh (ABL2): 2%

O=C1NC(=O)C(c2ccccc2)=C1Nc1cccc(O)c1 [SB-390534]
%Inh (AAK1): 0%
%Inh (ABL1-nonphosphorylated): 22%
%Inh (ABL1-phosphorylated): 5%
%Inh (ABL2): 1%

Nc1ncnc2c1ncn2-c1cccc2ccccc12 [SKF-97184]
Kd (YANK2): > 10000 nM
%Inh (AAK1): 0%
%Inh (ABL1-nonphosphorylated): 46%
%Inh (ABL1-phosphorylated): 26%
%Inh (ABL2): 0%

Nc1ncnc2c1ncn2-c1ccc(Cl)cc1 [AH2635]
%Inh (AAK1): 0%
%Inh (ABL1-nonphosphorylated): 0%
%Inh (ABL1-phosphorylated): 0%
%Inh (ABL2): 0%

Nc1nc(-c2ccccc2F)c(-c2ccnc3ccccc23)s1 [GW560459]
Kd (p38-alpha): 240 nM
%Inh (AAK1): 12%
%Inh (ABL1-nonphosphorylated): 0%
%Inh (ABL1-phosphorylated): 0%
%Inh (ABL2): 3%

COc1ccc(-c2coc3ccc(-c4nnc(SCc5cccc(C#N)c5)o4)cc23)cc1
%Inh (AAK1): 0%
%Inh (ABL1-nonphosphorylated): 23%
%Inh (ABL1-phosphorylated): 0%
%Inh (ABL2): 0%
